Laboratory results published in PubChem BioAssay.
The source made the active and inactive calls.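 The calls were made as follows, unless noted: active = normalized viability below 100% at a tested concentration; inactive = the rest.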

Columns and labels:
[1] = drug combination growth inhibition, ovarian cancer – cell-based, oncology-focused library, rucaparib conditional, profiling panel (AID 1508598); conditions: patient-derived ovarian cancer cells, CellTiter-Glo viability, 144 h, stronger effect = lower value
[2] = growth inhibition, single agent or in combination, cell-based, chromothripsis tumors, cisplatin or BGB combos (AID 1671449; in the data active = inhibition above about 80%;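 also: cells exposed for 96 hours; 0% = vehicle DMSO and 100% = killing by high DMSO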); conditions: LFS_MB_P medulloblastoma cells
[3] = growth inhibition, single agent and combos, cell-based, chromothripsis tumors, cisplatin or BGB combos (AID 1671450; in the data active = inhibition above about 80%;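 also: cells exposed to compound for four days; 0% = vehicle DMSO and 100% = cell killing by high DMSO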); conditions: HDN33 neuroblastoma cells, stronger effect = higher value
[4] = growth inhibition, single agents and combos, ICB984, cell-based, cisplatin or BGB combos, synergistic combos for chromothripsis tumors (AID 1671451; call rule not given here;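 also: cells exposed for 96 hours before readout; 0% = vehicle DMSO and 100% = killing by high DMSO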); conditions: ICB984 medulloblastoma cells, drug combinations, stronger effect = higher value
[5] = growth inhibition, single agents and combos, LFS_MB_1R, cell-based, cisplatin or BGB combos, synergistic combos for chromothripsis tumors (AID 1671452; in the data active = inhibition above about 80%;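 also: cells exposed for 96 hours before readout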); conditions: LFS_MB_1R medulloblastoma cells, stronger effect = higher value
[6] = growth inhibition, single agents and combos, HTB85, cell-based, BGB or cisplatin IC20 combos, synergistic combos for chromothripsis tumors (AID 1671453; in the data active = inhibition above about 80%;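 also: cells exposed for 96 hours before readout; 0% = vehicle DMSO and 100% = high DMSO killing control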); conditions: HTB85 osteosarcoma cells, drug combinations, stronger effect = higher value
[7] = growth inhibition, MDA-MB-436, cell-based, BGB or cisplatin combos, synergistic combos for chromothripsis tumors (AID 1671458; call rule not given here;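 also: cells exposed for 96 hours; 0% = vehicle DMSO and 100% = killing by high DMSO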); conditions: MDA-MB-436 breast carcinoma growth inhibition, drug combinations, stronger effect = higher value
[8] = BT084 cell growth, single and combined drugs, ICGC_MB145, cisplatin and BGB IC40 combos (AID 1671461; in the data active = inhibition above about 80%;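 also: cells exposed to drugs for 96 hours; 0% = vehicle DMSO and 100% = high DMSO full killing control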); conditions: BT084 medulloblastoma cells, drug combinations, stronger effect = higher value
[9] = RCMB18 cell growth, single agent and combined, cisplatin and BGB IC40 combos (AID 1671462; in the data active = inhibition above about 80%;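 also: cells exposed to compound for four days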); conditions: RCMB18 medulloblastoma cells, stronger effect = higher value
[10] = CRL1545 cell growth, single agent and combined, cisplatin and BGB IC20 combos (AID 1671464; in the data active = inhibition above about 80%;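 also: cells exposed to compound for 96 hours before readout; 0% = vehicle DMSO and 100% = high DMSO killing control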); conditions: CRL1545 osteosarcoma cells, stronger effect = higher value
[11] = at 0.000305 µM, OCI-C5x cells, with rucaparib 10 µM, 100% = cells with rucaparib alone
[12] = at 0.000305 µM, OCI-C5x cells, without rucaparib
[13] = at 0.000305 µM, OCI-P5x cells, with rucaparib 20 µM, 100% = cells with rucaparib alone
[14] = at 0.000305 µM, OCI-P5x cells, without rucaparib
[15] = at 0.00122 µM, OCI-C5x cells, with rucaparib 10 µM, 100% = cells with rucaparib alone
[16] = at 0.00122 µM, OCI-C5x cells, without rucaparib
[17] = at 0.00122 µM, OCI-P5x cells, with rucaparib 20 µM, 100% = cells with rucaparib alone
[18] = at 0.00122 µM, OCI-P5x cells, without rucaparib
[19] = at 0.00488 µM, OCI-C5x cells, with rucaparib 10 µM, 100% = cells with rucaparib alone
[20] = at 0.00488 µM, OCI-C5x cells, without rucaparib
[21] = at 0.00488 µM, OCI-P5x cells, with rucaparib 20 µM, 100% = cells with rucaparib alone
[22] = at 0.00488 µM, OCI-P5x cells, without rucaparib
[23] = at 0.0195 µM, OCI-C5x cells, with rucaparib 10 µM, 100% = cells with rucaparib alone
[24] = at 0.0195 µM, OCI-C5x cells, without rucaparib
[25] = at 0.0195 µM, OCI-P5x cells, with rucaparib 20 µM, 100% = cells with rucaparib alone
[26] = at 0.0195 µM, OCI-P5x cells, without rucaparib
[27] = at 0.0781 µM, OCI-C5x cells, with rucaparib 10 µM, 100% = cells with rucaparib alone
[28] = at 0.0781 µM, OCI-C5x cells, without rucaparib
[29] = at 0.0781 µM, OCI-P5x cells, with rucaparib 20 µM, 100% = cells with rucaparib alone
[30] = at 0.0781 µM, OCI-P5x cells, without rucaparib
[31] = at 0.313 µM, OCI-C5x cells, with rucaparib 10 µM, 100% = cells with rucaparib alone
[32] = at 0.313 µM, OCI-C5x cells, without rucaparib
[33] = at 0.313 µM, OCI-P5x cells, with rucaparib 20 µM, 100% = cells with rucaparib alone
[34] = at 0.313 µM, OCI-P5x cells, without rucaparib
[35] = at 1.25 µM, OCI-C5x cells, with rucaparib 10 µM, 100% = cells with rucaparib alone
[36] = at 1.25 µM, OCI-C5x cells, without rucaparib
[37] = at 1.25 µM, OCI-P5x cells, with rucaparib 20 µM, 100% = cells with rucaparib alone
[38] = at 1.25 µM, OCI-P5x cells, without rucaparib
[39] = at 5 µM, OCI-C5x cells, with rucaparib 10 µM, 100% = cells with rucaparib alone
[40] = at 5 µM, OCI-C5x cells, without rucaparib
[41] = at 5 µM, OCI-P5x cells, with rucaparib 20 µM, 100% = cells with rucaparib alone
[42] = at 5 µM, OCI-P5x cells, without rucaparib
[43] = measured here: combination with BGB IC40, at 0.05 µM
[44] = measured here: with BGB IC20 combination, at 0.5 µM
[45] = measured here: with cisplatin IC20 combination, at 0.5 µM
[46] = measured here: combination with cisplatin, at 0.5 µM

CC(=O)O[C@]12CO[C@@H]1C[C@H](O)[C@]1(C)C(=O)[C@H](O)C3=C(C)[C@H](OC(=O)[C@H](O)[C@@H](NC(=O)OC(C)(C)C)c4ccccc4)C[C@](O)([C@H](OC(=O)c4ccccc4)C21)C3(C)C (stereo partly specified)
inactive: viability [1, 11] 118% | viability [1, 12] 115% | viability [1, 13] 120% | viability [1, 14] 106%
active: viability [1, 15] 86.4% | viability [1, 16] 76% | viability [1, 17] 93% | viability [1, 18] 33.3% | viability [1, 19] 37.6% | viability [1, 20] 32.6% | viability [1, 21] 70.1% | viability [1, 22] 19.5% | viability [1, 23] 41.9% | viability [1, 24] 35.3% | viability [1, 25] 56.6% | viability [1, 26] 16.8% | viability [1, 27] 38.2% | viability [1, 28] 33.7% | viability [1, 29] 61.2% | viability [1, 30] 19.8% | viability [1, 31] 41.5% | viability [1, 32] 37.8% | viability [1, 33] 55.6% | viability [1, 34] 18.6% | viability [1, 35] 47.4% | viability [1, 36] 41.3% | viability [1, 37] 55.9% | viability [1, 38] 20.7% | viability [1, 39] 37.7% | viability [1, 40] 56.7% | viability [1, 41] 34.2% | viability [1, 42] 16.1%

COc1ccc(C2=N[C@H](c3ccc(Cl)cc3)[C@@H](c3ccc(Cl)cc3)N2C(=O)N2CCNC(=O)C2)c(OC(C)C)c1
active: viability [1, 13] 88.9% | viability [1, 14] 86.6% | viability [1, 17] 93.4% | viability [1, 18] 85.3% | viability [1, 21] 95.4% | viability [1, 22] 90.1% | viability [1, 25] 96.3% | viability [1, 26] 86.4% | viability [1, 29] 86.1% | viability [1, 30] 78.2% | viability [1, 33] 64.3% | viability [1, 34] 56.8% | viability [1, 37] 98.1% | viability [1, 38] 98% | viability [1, 41] 94.1% | viability [1, 42] 98.2%
inactive: viability [1, 11] 112% | viability [1, 12] 103% | viability [1, 15] 118% | viability [1, 16] 101% | viability [1, 19] 130% | viability [1, 20] 112% | viability [1, 23] 127% | viability [1, 24] 105% | viability [1, 27] 120% | viability [1, 28] 111% | viability [1, 31] 111% | viability [1, 32] 107% | viability [1, 35] 114% | viability [1, 36] 102% | viability [1, 39] 182% | viability [1, 40] 137%

Cc1[nH]c(C=C2C(=O)Nc3ccc(S(=O)(=O)Cc4c(Cl)cccc4Cl)cc32)c(C)c1C(=O)N1CCC[C@@H]1CN1CCCC1
active: viability [1, 13] 74% | viability [1, 14] 47.4% | viability [1, 17] 87.5% | viability [1, 18] 57.1% | viability [1, 25] 93.6% | viability [1, 26] 91.6% | viability [1, 29] 96% | viability [1, 30] 89.5% | viability [1, 33] 93% | viability [1, 34] 94.4% | viability [1, 37] 90.6% | viability [1, 38] 87% | viability [1, 41] 1.25% | viability [1, 42] 52.5%
inactive: viability [1, 11] 124% | viability [1, 12] 124% | viability [1, 15] 122% | viability [1, 16] 115% | viability [1, 19] 116% | viability [1, 20] 121% | viability [1, 21] 105% | viability [1, 22] 101% | viability [1, 23] 107% | viability [1, 24] 111% | viability [1, 27] 106% | viability [1, 28] 113% | viability [1, 31] 123% | viability [1, 32] 110% | viability [1, 35] 122% | viability [1, 36] 136% | viability [1, 39] 109% | viability [1, 40] 116%

C=CC1=C(C)C2=CC3=NC(=C(CC(=O)O)C4=NC(=C(C)C4=C(O)O)C=c4[nH]c(c(C)c4CC)=CC1=N2)C(CCC(=O)O)C3C (stereo unspecified)
-59.6%: inhibition ([2]; measured here: combination with cisplatin, at 5 µM, stronger effect = higher value)
-18.8%: inhibition ([2]; measured here: combination with cisplatin, at 0.5 µM, stronger effect = higher value)
17%: inhibition ([10]; single agent, at 5 µM)
-7.95%: inhibition [2, 43]
-29.2%: inhibition ([6]; measured here: with BGB IC20, at 0.5 µM)
-19.5%: inhibition ([7]; measured here: BGB combination, at 0.5 µM)
-25.1%: inhibition ([4]; BGB IC40 combo, at 0.005 µM)
-40.8%: inhibition ([8]; cisplatin combination, at 5 µM)
-5.59%: inhibition [9, 46]
10.4%: inhibition ([3]; single agent, at 5 µM)
2.58%: inhibition [10, 44]
-1.9%: inhibition ([6]; measured here: with cisplatin IC20, at 5 µM)
-26.5%: inhibition ([9]; single agent, at 5 µM)
-36.2%: inhibition ([7]; measured here: cisplatin combination, at 0.5 µM)
5.39%: inhibition ([4]; measured here: 5 uM single agent, at 5 µM)
-38.7%: inhibition ([9]; measured here: BGB IC40 combination, at 0.05 µM)
-14.7%: inhibition ([7]; measured here: BGB combination, at 5 µM)
-13.2%: inhibition [5, 46]
-23.1%: inhibition ([4]; BGB IC20 combo, at 0.005 µM)
3.74%: inhibition ([8]; cisplatin combination, at 0.5 µM)
-2.96%: inhibition ([5]; measured here: combination with cisplatin, at 5 µM)
-27.9%: inhibition ([6]; measured here: with cisplatin IC20, at 0.5 µM)
-3.49%: inhibition ([8]; measured here: BGB IC40 combination 0.05 uM, at 0.05 µM)
-27.4%: inhibition ([2]; measured here: combination with BGB IC20, at 0.005 µM)
3.9%: inhibition ([10]; single agent, at 0.05 µM)
1.12%: inhibition ([6]; single agent, at 5 µM)
-11.5%: inhibition ([6]; measured here: with BGB IC20, at 5 µM) | inhibition ([7]; measured here: cisplatin combination, at 5 µM)
30.7%: inhibition ([9]; cisplatin combo, at 5 µM)
-25.5%: inhibition ([4]; cisplatin combo, at 5 µM)
-20.4%: inhibition ([2]; measured here: combination with BGB IC40, at 0.005 µM)
8.33%: inhibition [3, 45]
-20%: inhibition ([4]; BGB IC40 combo, at 0.05 µM) | inhibition ([4]; cisplatin combo, at 0.05 µM)
-2.85%: inhibition [3, 44]
-10.5%: inhibition ([8]; single agent, at 5 µM)
inactive: inhibition ([2]; at 0.5 µM, stronger effect = higher value) -22.2% | inhibition ([3]; at 0.5 µM) -6.06% | inhibition ([4]; at 0.5 µM) -26.5% | inhibition ([5]; at 0.5 µM) -18.3% | inhibition ([6]; at 0.5 µM) -16.7% | inhibition ([7]; at 0.5 µM) -19% | inhibition ([8]; at 0.5 µM) -4.34% | inhibition ([9]; at 0.5 µM) -15.6% | inhibition ([10]; at 0.5 µM) -23.9%
-22.1%: inhibition [5, 43]
-37.1%: inhibition [10, 45]
-5.94%: inhibition ([3]; BGB combo, at 5 µM)
-42.5%: inhibition ([4]; cisplatin combo, at 0.5 µM)
3.3%: inhibition ([3]; cisplatin combo, at 5 µM)
